Measured values published in PubChem BioAssay (NCI).
The panel holds about 79,000 compounds, 15% with a hit somewhere; the sample as a whole holds those more often. The source made the active and inactive calls. No stated cut-off is given here; in the data, active means growth inhibition above about 70%; inactive means the rest.

Assays:
[1] = NCI Yeast Anticancer Drug Screen. Data for the wt1 strain (AID 149);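 further: 0% = growth of vehicle-treated wt1 cultures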; conditions: S. cerevisiae wt1 strain (SPY 50644) growth inhibition, active compounds read high
Method in brief: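 Measured: growth of wt1 yeast under compound versus vehicle treatment, reported as inhibition.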

[2] = NCI Yeast Anticancer Drug Screen. Data for the rad50EPP+ strain (AID 151);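 further: 0% = growth of vehicle-treated control cultures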; conditions: S. cerevisiae rad50 mutant strain, active compounds read high
Method in brief: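 Genetically defined yeast (rad50EPP+, DNA damage repair alteration) is grown with compound, and inhibition of growth is expressed relative to vehicle-treated controls.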

[3] = NCI Yeast Anticancer Drug Screen. Data for the rad50 strain (AID 155);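 further: 0% = growth of vehicle-only cultures of the same strain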; conditions: S. cerevisiae rad50 strain growth inhibition, active compounds read high
Method in brief: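 Growth of the mutant yeast was measured after compound exposure and referenced to vehicle-treated cultures.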

[4] = NCI Yeast Anticancer Drug Screen. Data for the mec2-1 strain (AID 157); conditions: S. cerevisiae mec2-1 strain, active compounds read high
Method in brief: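 Each compound was tested on mec2-1 yeast, a strain altered in DNA damage repair or cell cycle control. Growth inhibition is reported relative to vehicle.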

[5] = NCI Yeast Anticancer Drug Screen. Data for the rad14 strain (AID 159);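 further: 0% = growth of vehicle-treated control cultures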; conditions: S. cerevisiae rad14 strain growth inhibition, active compounds read high
Method in brief: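 Here, inhibition of yeast growth was measured after compound exposure, using a strain with a genetic defect in DNA damage repair and vehicle-treated cultures as the reference.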

[6] = NCI Yeast Anticancer Drug Screen. Data for the sgs1 mgt1 strain (AID 161);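 further: 0% = growth of cultures given vehicle only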; conditions: S. cerevisiae sgs1 mgt1 strain, active compounds read high
Method in brief: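 Read-out: growth inhibition vs vehicle controls. Cells: mutant yeast strain deficient in DNA damage repair.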

[7] = NCI Yeast Anticancer Drug Screen. Data for the CLN2oe strain (AID 163);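 further: 0% = growth of vehicle-only control cultures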; conditions: S. cerevisiae CLN2oe strain, active compounds read high
Method in brief: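 First, the altered yeast strain was treated with each compound; second, its growth was measured; finally, inhibition was derived by comparison with vehicle controls.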

[8] = NCI Yeast Anticancer Drug Screen. Data for the cln2 rad14 strain (AID 165);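 further: 0% = growth equal to vehicle treated cultures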; conditions: S. cerevisiae cln2 rad14 strain, active compounds read high
Method in brief: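 Test compounds were added to cln2 rad14 yeast cultures; inhibition of growth was then determined by comparison with vehicle treatment.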

[9] = NCI Yeast Anticancer Drug Screen. Data for the bub3 strain (AID 167); conditions: S. cerevisiae bub3 mutant strain, active compounds read high
Method in brief: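 Whole-cell yeast assay. The mutant strain was incubated with compounds, and growth inhibition was determined by comparison with vehicle-treated cells.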

[10] = NCI Yeast Anticancer Drug Screen. Data for the wt2 strain (AID 169);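 further: 0% = growth of vehicle-treated yeast cultures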; conditions: S. cerevisiae wt2 strain growth inhibition, active compounds read high
Method in brief: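 The panel's yeast strains carry defined changes in DNA repair or cell cycle genes. Each strain is grown with compound, and growth loss is scored relative to vehicle.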

[11] = NCI Yeast Anticancer Drug Screen. Data for the mlh1 strain (AID 171);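 further: 0% = growth of vehicle-treated control cultures of the same strain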; conditions: S. cerevisiae mlh1 strain growth inhibition, active compounds read high
Method in brief: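 Inhibition values reflect reduced yeast growth in the presence of compound, referenced to vehicle controls, using a strain chosen for its alteration in DNA repair or cell cycle control.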

[12] = NCI Yeast Anticancer Drug Screen. Data for the sgs1 strain (AID 173);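 further: 0% = growth of vehicle-only control cultures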; conditions: S. cerevisiae sgs1 mutant, active compounds read high
Method in brief: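 Vehicle-treated cultures served as reference for growth inhibition of a yeast strain altered in DNA damage repair or cell cycle control after compound exposure.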

[13] = NCI Yeast Anticancer Drug Screen. Data for the mlh1 rad18 strain (AID 175); conditions: S. cerevisiae mlh1 rad18 strain growth inhibition, active compounds read high
Method in brief: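 Inhibition values reflect reduced growth of mutant yeast versus vehicle-treated controls following compound exposure; the mutations affect DNA damage repair.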

[14] = NCI Yeast Anticancer Drug Screen. Data for the rad18 strain (AID 177); conditions: S. cerevisiae rad18 mutant growth inhibition, active compounds read high
Method in brief: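 Steps: expose repair-mutant yeast to compound; measure growth; express as inhibition relative to vehicle control.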

[15] = NCI Yeast Anticancer Drug Screen. Data for the rad52 strain (AID 147);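 further: 0% = growth of vehicle-treated control cultures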; conditions: S. cerevisiae rad52 mutant growth inhibition, active compounds read high
Method in brief: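 Inhibition of yeast growth, referenced to vehicle controls, was the measured output for a strain with defective DNA damage repair.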

[16] = at 5.0 µM (retest, dose inferred, filed as 0.5)
[17] = at 50.0 µM (retest, dose inferred, filed as 5.0)

Measured: growth inhibition

BrCc1ccccc1C(c1ccccc1)c1ccccc1
active: [1]; at 11.0 µM 96% | [1]; at 33.0 µM 97% | [1]; at 100.0 µM 95% | [3]; at 3.7 µM 85% | [3]; at 11.0 µM 97% | [3]; at 33.0 µM 96% | [3]; [17] 96% | [3]; at 50.0 µM 98.1% | [3]; at 100.0 µM 93% | [4]; at 11.0 µM 95% | [4]; at 33.0 µM 96% | [4]; [17] 98% | [4]; at 50.0 µM 98.2% | [4]; at 100.0 µM 96% | [5]; at 11.0 µM 96% | [5]; at 33.0 µM 97% | [5]; at 100.0 µM 95% | [6]; [17] 98% | [6]; at 50.0 µM 97.9% | [7]; at 11.0 µM 97% | [7]; at 33.0 µM 97% | [7]; at 100.0 µM 96% | [8]; [17] 93% | [8]; at 50.0 µM 95.8% | [9]; at 11.0 µM 96% | [9]; at 33.0 µM 97% | [9]; [17] 97% | [9]; at 50.0 µM 97.3% | [9]; at 100.0 µM 94% | [10]; at 11.0 µM 97% | [10]; at 33.0 µM 96% | [10]; at 100.0 µM 95% | [11]; at 11.0 µM 97% | [11]; at 33.0 µM 97% | [11]; at 100.0 µM 96% | [12]; at 3.7 µM 84% | [12]; at 11.0 µM 97% | [12]; at 33.0 µM 97% | [12]; at 100.0 µM 96% | [13]; [16] 82% | [13]; [17] 97% | [13]; at 50.0 µM 98.3% | [14]; at 3.7 µM 89% | [14]; at 11.0 µM 96% | [14]; at 33.0 µM 97% | [14]; at 100.0 µM 96%
inactive: [1]; at 1.2 µM -2% | [1]; at 3.7 µM 34% | [2]; at 1.2 µM 1% | [2]; at 3.7 µM 6% | [2]; at 11.0 µM 8% | [2]; at 33.0 µM 9% | [2]; at 100.0 µM 15% | [3]; at 1.2 µM 8% | [3]; [16] 12% | [4]; at 1.2 µM 4% | [4]; at 3.7 µM 42% | [4]; [16] 21% | [5]; at 1.2 µM 3% | [5]; at 3.7 µM 64% | [6]; [16] 58% | [7]; at 1.2 µM 8% | [7]; at 3.7 µM 64% | [8]; [16] 49% | [9]; at 1.2 µM 4% | [9]; at 3.7 µM 56% | [9]; [16] 24% | [10]; at 1.2 µM -1% | [10]; at 3.7 µM 62% | [11]; at 1.2 µM 10% | [11]; at 3.7 µM 68% | [12]; at 1.2 µM 9% | [14]; at 1.2 µM 25%

COc1cc(/C=C/c2sc3ccccc3[n+]2C)ccc1N(C)C
inactive: [15]; at 1.2 µM 1% | [15]; at 3.7 µM -2% | [15]; at 11.0 µM 0% | [15]; at 33.0 µM 67% | [2]; at 1.2 µM -1% | [2]; at 3.7 µM 4% | [2]; at 11.0 µM 11% | [2]; at 33.0 µM 31% | [3]; at 1.2 µM -4% | [3]; at 3.7 µM 6% | [3]; [16] 3% | [3]; at 11.0 µM -18% | [3]; at 33.0 µM 65% | [3]; [17] 4% | [3]; at 50.0 µM 67.8% | [4]; at 1.2 µM 0% | [4]; at 3.7 µM 0% | [4]; [16] 3% | [4]; at 11.0 µM 2% | [4]; at 33.0 µM 69% | [4]; [17] 0% | [4]; at 50.0 µM 61.1% | [5]; at 1.2 µM -4% | [5]; at 3.7 µM -7% | [5]; at 11.0 µM -2%
active: [15]; at 100.0 µM 93% | [2]; at 100.0 µM 87% | [3]; at 100.0 µM 96% | [4]; at 100.0 µM 98% | [5]; at 33.0 µM 88%
